Here are results for 103 compounds from PubChem BioAssay AID1626 (SRMLSC, 2009).

The structures appear in SMILES notation. Among all 220,000 compounds or so, about 2,000 (0.91%) were called active. About 2% were inconclusive and are not listed. Cut-off read from the data, not from the text of the source: inconclusive = inhibition above about 80% without an active follow-up result; inactive = below that; test concentration not stated here. The list is a sample of the results. Entries with a potency or affinity are not part of this list.

The nature of the test: M. tuberculosis H37Rv growth inhibitors, H37Rv strain (AID 1626).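 Note: bacteria incubated seven days before Alamar blue readout; 0% = bacteria only wells and 100% = bacteria with antibiotic wells.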 As to conditions: active compounds read high, concentration not given here.
As to `CC(C)Sc1nnc([C@@H](N)Cc2ccccc2)o1`, the inhibition was -1.26% (inactive). Consider `Cc1ccc(-c2nn(-c3cccc(F)c3)cc2CNCCc2ccncc2)o1`, for which the inhibition is 8.28% (inactive). With `Cc1ccc(-c2nn(-c3cccc(F)c3)cc2CNCc2cccnc2)o1`, the inhibition is 12.8% (inactive). Consider `C=CCNC(=O)c1onc(CSc2cc(C)cc(C)c2)c1C(=O)NCC=C`, for which the inhibition is 4.46% (inactive).

Regarding `O=c1c2cn[nH]c2[nH]c(=S)n1-c1cccc2ccccc12`, the inhibition was 8.18% (inactive). As for `COc1ccccc1OCC#CCN1CCCCCC1`, the inhibition was 4.4% (inactive). As to `COc1ccc(NC2=NCC(C)S2)cc1` (stereo not drawn), the inhibition is 5.03% (inactive).

In the case of `Cc1ccc(NC2=NCC(Cc3ccc(Br)cc3)S2)cc1` (stereo not drawn), the inhibition was 44.8% (inactive).

Turning to `CC1=C(C#N)C(NC(=O)C(C)(C)C)(C(F)(F)F)C(=O)N1` (stereo not drawn), the inhibition is -1.62% (inactive). Turning to `CCOC(=O)CN(Cc1sccc1C)C(=O)Nc1ccc(OCC)cc1`, the inhibition was 3.69% (inactive). For the compound `CSc1ccc(/C=C(/Sc2nnc(-c3ccccc3)o2)C(=O)O)cc1`, the inhibition is -6.84% (inactive).

For the compound `CCOC(=O)c1cccc(NC(=O)/C=C/c2ccc([N+](=O)[O-])cc2)c1`, the inhibition is 22.2% (inactive). As to `CCCCCC/C(=N/O)c1ccccn1`, the inhibition was -3.95% (inactive).

On to `CCCCCC(=O)N/N=C(\C)c1ccccn1`, for which the inhibition is 1.4% (inactive).

For `COc1ccc(Cl)cc1-c1n[nH]c(=S)n1C1CCCCC1`, the inhibition was 0.84% (inactive).

With `CC(=O)c1cccc(CN2CCC(CO)(CCCc3ccccc3)CC2)c1`, the inhibition is 3.9% (inactive). For `Cc1ccccc1-c1ncc(CN2CCC(CO)(CCCc3ccccc3)CC2)cn1`, the inhibition was 69.6% (inactive). Under `N#C/C(=C(/O)c1cccs1)c1nnc2n1CCCCC2` stands -5.04% (inactive); under `Cc1ccc(S(=O)(=O)N2CCCC(C(=O)N(Cc3cccs3)C3CC3)C2)cc1` (stereo not drawn), -4.95% (inactive); under `CSCCC(NC(=O)c1ccc(C(C)(C)C)cc1)C(=O)O` (stereo not drawn), 0.53% (inactive). As for `O=C(COc1ccc(OCc2ccccc2)cc1)NN=C1CCCC1`, the inhibition was 7.98% (inactive). `Nc1ccc(O)c2c1C(=O)c1ccccc1C2=O`: the inhibition was 0.25% (inactive). As to `COc1ccc(OC)c2c1C(=O)c1ccccc1C2=O`, the inhibition is 6.76% (inactive).

On to `Clc1ccc(Nc2ncn[nH]2)cc1`, for which the inhibition was 77.2% (inactive). In the case of `Clc1cc(Cl)cc(Nc2ncn[nH]2)c1`, the inhibition is 5.96% (inactive). In the case of `CCCOc1ccc2c(C)c(CC(=O)OC)c(=O)oc2c1`, the inhibition is -2.3% (inactive). The result for `Cc1ccc(SCC(=O)NC(=O)NC(C)C)c(C)c1` reads 11.6% (inactive); that for `O=C(Nc1nnc(C2CC2)s1)c1cc(-c2ccccc2)nn1-c1ccccc1`, 43.6% (inactive); that for `COc1ccc(NC(=S)N(Cc2ccc(Cl)cc2)Cc2ccc(C(=O)O)cc2)cc1Cl`, 61% (inactive). For the compound `O=C(Oc1ccc2ccccc2c1)c1ccco1`, the inhibition is 53.4% (inactive). In the case of `COC(=O)c1ccc(OC(=O)c2ccco2)cc1`, the inhibition was -4.94% (inactive). Consider `CC1CC(C)(C)NC(C)c2ccccc21` (stereo not drawn), for which the inhibition was -2.84% (inactive). Regarding `CC1=CC(C)(C)Nc2ccc(OC(=O)c3cccnc3)cc21`, the inhibition is -2% (inactive).

For `CC1CC(C)(C)NCc2ccccc21` (stereo not drawn), the inhibition was -9.91% (inactive). Consider `CC1=CC(C)(C)Nc2ccc(OC(=O)CN3C(=O)c4ccccc4C3=O)cc21`, for which the inhibition was -11.5% (inactive).

On to `NS(=O)(=O)c1ccc(NC(=O)c2c(Cl)cccc2Cl)cc1`, for which the inhibition was 2.71% (inactive). In the case of `O=C1CC(c2cccc(F)c2)c2c(c3ccccc3[nH]c2=O)O1` (stereo not drawn), the inhibition is 1.98% (inactive). As to `O=c1c2ccccc2nc(-c2ccccc2)n1-c1ccccc1`, the inhibition is 2.18% (inactive). As to `Cc1ccccc1-n1c(C)nc2ccccc2c1=O`, the inhibition was 2.88% (inactive).

With `CC(Nc1ccc(Cl)cc1)c1cc(Cl)ccc1O` (stereo not drawn), the inhibition is -8.64% (inactive). In the case of `Cc1ccc(NC(C)c2cc(Cl)ccc2O)cc1` (stereo not drawn), the inhibition was -1.72% (inactive). For the compound `CSc1nc(N(C)NC(=O)c2ccccc2)c2ccccc2n1`, the inhibition is -4.21% (inactive). Under `CSc1nc(N(C)NC(=O)c2ccc(F)cc2)c2ccccc2n1` stands -5.17% (inactive). For the compound `O=C(NCc1ccccc1)[C@]1(C(F)(F)F)C[C@H](CCc2ccccc2)CCCO1`, the inhibition is -10.1% (inactive). The result for `Nc1nn(-c2cccc(F)n2)cc1-c1ccccc1` reads -5.22% (inactive). Regarding `O=C(COc1ccc(Cl)cc1)Nc1ccccc1N1CCOCC1`, the inhibition was -1.58% (inactive). On to `CC(C)(C)NC(=O)COC(=O)c1cc(F)c(F)cc1Cl`, for which the inhibition was 38.6% (inactive). As for `CCCCNC(=O)COC(=O)c1ccc(Cl)c(S(N)(=O)=O)c1`, the inhibition was -0.33% (inactive). As to `CNC(=O)COC(=O)c1cc(F)c(F)cc1Cl`, the inhibition was 4.23% (inactive). For `CCCCNC(=O)COC(=O)c1ccc(F)cc1Cl`, the inhibition is 10.1% (inactive).

Turning to `CCCNC(=O)COC(=O)c1cc(SC)ccc1Cl`, the inhibition is 7.67% (inactive). `CC(C)NC(=O)COC(=O)c1cc(Br)ccc1Cl`: the inhibition was 4% (inactive).

Consider `CC(/C=C/c1ccccc1)=N\Nc1nc(-c2ccccc2)cs1`, for which the inhibition is 5.57% (inactive). On to `CCCCn1nnc(NC(=O)c2ccc(-c3ccccc3[N+](=O)[O-])o2)n1`, for which the inhibition was 9.1% (inactive). `CCc1ccc(NS(=O)(=O)c2ccc(OC)c(C)c2)cc1`: the inhibition was 16.8% (inactive).

In the case of `Cc1nn(C(=O)c2c(-c3ccccc3)noc2C)c(C)c1N=Nc1cc(C(F)(F)F)cc(C(F)(F)F)c1`, the inhibition is 4.12% (inactive). With `COC(=O)CNC(=O)C1CCN(c2nc(C)cc(C)n2)CC1`, the inhibition was -8.28% (inactive). As for `CCOC(=O)N1c2ccccc2C=CC1OCC` (stereo not drawn), the inhibition is -8.15% (inactive). Take `CCOC(=O)CN1C(=O)C(CC)Oc2ccccc21` (stereo not drawn): the inhibition was -1.23% (inactive).

As to `O=C(CN1CCN(c2ccccc2Cl)CC1)NC1CCCc2ccccc21` (stereo not drawn), the inhibition was 14.2% (inactive). Regarding `CCCC1(CCC)C(=O)NC(=NCc2ccccc2)NC1=O`, the inhibition is -6.66% (inactive). The result for `CCCCOc1cccc(-c2nnc(N)s2)c1` reads 37.6% (inactive). Consider `CCCCOc1cccc(C(=O)O)c1`, for which the inhibition was -6.88% (inactive). Under `C=CCCCCCCCC(=O)OC` stands -15.6% (inactive); under `O=C(CSc1n[nH]c(-c2cccs2)n1)NCc1ccc2c(c1)OCO2`, 6.67% (inactive); under `CCOC(=O)Nc1c(C)n(C)n(-c2ccccc2)c1=O`, -5.08% (inactive).

Turning to `Cc1ccc(-c2nnc(-c3ccc(NC(=O)c4ccco4)cc3)o2)cc1`, the inhibition is 6.39% (inactive). Take `O=C(OCC#CCSc1nnc(-c2cccc3ccccc23)o1)c1ccco1`: the inhibition is 64.9% (inactive). The result for `O=C(OCc1nnc(-c2ccccc2)o1)c1ccco1` reads 5.59% (inactive). For the compound `COC(=O)c1ccccc1NC(=O)CSc1nnc(-c2ccc(C)cc2)o1`, the inhibition was 6.5% (inactive).

`Cc1ccc(CN2CCc3c(OCC(=O)Nc4cc(C)ccc4C)cccc3C2=O)cc1`: the inhibition was 4.57% (inactive). Under `CC1CCCCN1S(=O)(=O)c1ccc(S(=O)(=O)N2CCN(c3ccccc3)CC2)cc1` (stereo not drawn) stands -4.53% (inactive); under `O=C(c1ccco1)N1CCN(S(=O)(=O)c2ccc(C3CCCCC3)cc2)CC1`, -4.85% (inactive); under `CCOc1ccc(N2C(=O)CNC2=S)cc1`, -2.82% (inactive). The result for `CCOc1ccc(N2CC(=O)N(c3ccc(OCC)cc3)CC2=O)cc1` reads -2.5% (inactive). Take `CCOC(=O)c1cnc2ccc(OC)cc2c1NCc1ccccc1`: the inhibition was 20.8% (inactive). For `CCOC(=O)c1cnc2ccc(OCC)cc2c1NCc1cccnc1`, the inhibition is 10.7% (inactive). Turning to `CCSc1nnc(NC(=O)C2Cc3ccccc3CN2C(=O)c2ccco2)s1` (stereo not drawn), the inhibition is -9.18% (inactive). In the case of `COC(=O)CC1COc2ccccc2N1C(=O)c1ccc(OC)cc1` (stereo not drawn), the inhibition is -4.78% (inactive). `COc1ccccc1C1C([N+](=O)[O-])=C(N)Oc2c1c(=O)oc1ccccc21` (stereo not drawn): the inhibition was -2.62% (inactive).

Take `N#CC1=C(N)NC(SCC(=O)c2ccc(Cl)cc2)=C(C#N)C12CCCC2`: the inhibition was 21.4% (inactive). Under `N#CC1=C(N)NC(SCC(=O)c2ccc(Br)cc2)=C(C#N)C12CCCCC2` stands 79.4% (inactive); under `CCN(CC)CCOC(=O)c1ccc(NC(=O)c2cn(-c3ccccc3)nc2-c2cccs2)cc1`, 31.3% (inactive); under `Cc1c(CN2CCCCC2C)c(=O)n(-c2ccccc2)n1C` (stereo not drawn), -1.26% (inactive). Consider `Cc1nc2ccc(NC(=O)c3ccco3)cc2s1`, for which the inhibition is 5.89% (inactive). In the case of `CNC(=O)Nc1ccc2nc(C)sc2c1`, the inhibition is -3.76% (inactive). For the compound `CCN1CCN(c2cc(C)c3cc(NC(=O)c4ccc(Br)o4)ccc3n2)CC1`, the inhibition was -5.55% (inactive). `CCN1CCN(c2cc(C)c3cc(NC(=O)c4cccnc4Cl)ccc3n2)CC1`: the inhibition is -2.95% (inactive). In the case of `CCCC(=O)Nc1nc2ccc(NC(=O)c3ccc(Br)o3)cc2s1`, the inhibition is -1.78% (inactive). The result for `Cc1cc(N2CCN(C)CC2)nc2ccc(NC(=O)c3cccnc3Cl)cc12` reads -11.1% (inactive); that for `Cc1nc2ccc(NC(=O)N(C)c3ccccc3)cc2s1`, 76.8% (inactive). Take `Cc1cc(N2CCN(C)CC2)nc2ccc(NC(=O)c3ccc(Br)o3)cc12`: the inhibition was 5.2% (inactive). Regarding `COC(=O)/C=C1\C(=O)N(c2nc3ccccc3s2)C(=S)N1c1ccc(F)cc1`, the inhibition is 3.22% (inactive). Turning to `O=C(N/C(=C\c1ccccc1)C(=O)N1CCN(CCO)CC1)c1ccccc1`, the inhibition is -6.53% (inactive).

In the case of `Cn1cc(C(=O)NP(=O)(N2CCOCC2)N2CCOCC2)c2ccccc21`, the inhibition was 4.83% (inactive). Turning to `CCc1nc(SCc2ccc(C(=O)OC)o2)n[nH]1`, the inhibition was 1.73% (inactive). Consider `COc1cc(C(=O)Nc2ccc(-n3cnnn3)c(C)c2)cc(OC)c1OC`, for which the inhibition was -2.46% (inactive). `Cc1ccc2[nH]c(=O)c(CN(Cc3ccco3)S(=O)(=O)c3c(C)ccc4nsnc34)cc2c1`: the inhibition was 1.42% (inactive). Turning to `COc1ccc(NC(=O)C/C(C)=N/NC(=O)C(=O)NC(C)C)c(OC)c1`, the inhibition was -3.77% (inactive).

Regarding `CCCCOC(=O)c1ccc(NC(=O)c2cnccn2)cc1`, the inhibition is 79.1% (inactive).

Consider `CCOc1ccc(NC(=O)c2cnccn2)cc1`, for which the inhibition is 7.63% (inactive). Turning to `O=C(O)Cc1ccc(NC(=O)c2cnccn2)cc1`, the inhibition is 2% (inactive). Turning to `CCOC(=O)c1ccc(NC(=O)c2cnccn2)cc1`, the inhibition was 38.2% (inactive).

As a reminder, the inhibition is the drop in the measured response relative to a control, in per cent.
